PostGolgi ctrl = growth of the yeast control strain, post-Golgi counter-screen; efflux-deficient yeast background strain, growth absorbance A615, 16 h; inhibition, % at 10 µM; 98,000 compounds, 5% hits; AID 738
CYP2C9 activ = increases human cytochrome P450 2C9 activity | P11712 | recombinant CYP2C9, luciferin-H conversion, luminescence; active compounds read high; factor 1 = untreated enzyme, 0 = blocked | activation factor at 5 µM | 96,000 compounds, 1.4% hits;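 active = activation factor of 2 or more for CYP2C9 at a 5 µM dose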;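 also: 0 = sulfaphenazole-blocked wells and 1 = vehicle-only wells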
CYP2C9 inh = human CYP2C9 inhibition; inhibition, % at 5 µM; AID 777; 96,000 compounds, 20% hits; P11712; CYP2C9 Supersomes, luciferin-H conversion, luminescence;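 active = blocking of liver enzyme CYP2C9 beyond about 50% at 5 µM, limit read from the data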
CYP2C19 act = increases human CYP2C19 enzyme activity | AID 1025 | 96,000 tested, under 10 active | recombinant CYP2C19, luciferin-H EGE luminescence; active compounds read high; 0 = fully inhibited enzyme, 1 = untreated enzyme | activation factor at 5 µM;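 active = activation factor of at least 2 at 5 µM in the primary screen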;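 also: 0 = wells with 2.5 mM tranylcypromine and 1 = vehicle-only wells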
Target sequence (P33261 whole entry, looked up): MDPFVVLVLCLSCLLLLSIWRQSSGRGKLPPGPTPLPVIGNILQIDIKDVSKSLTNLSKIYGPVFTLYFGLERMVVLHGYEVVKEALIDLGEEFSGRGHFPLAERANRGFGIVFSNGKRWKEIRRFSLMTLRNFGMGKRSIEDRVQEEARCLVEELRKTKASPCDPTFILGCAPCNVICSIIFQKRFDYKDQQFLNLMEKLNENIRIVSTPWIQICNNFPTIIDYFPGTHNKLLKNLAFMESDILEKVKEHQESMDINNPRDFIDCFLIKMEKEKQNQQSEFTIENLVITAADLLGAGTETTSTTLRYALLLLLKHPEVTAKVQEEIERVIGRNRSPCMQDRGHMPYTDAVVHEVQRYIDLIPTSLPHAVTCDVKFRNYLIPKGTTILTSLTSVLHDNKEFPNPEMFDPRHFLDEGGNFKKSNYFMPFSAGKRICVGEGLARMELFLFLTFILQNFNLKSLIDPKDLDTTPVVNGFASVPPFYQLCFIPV
CYP2C19 inh = human CYP2C19 inhibition; CYP2C19 Supersomes, luciferin-H EGE luminescence, 30 min; inhibition, % at 5 µM; P33261; 96,000 compounds, 21% hits;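 active = CYP2C19 inhibition above a set limit at 5 µM in the primary screen, cut at about 50% in these data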;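 also: plate controls were negative control wells for no effect and 2.5 mM tranylcypromine positive control for full effect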
PostGolgi yeast = growth inhibition of a yeast mutant, post-Golgi transport screen. post-Golgi transport phenotypic cell assay. inhibition, % at 10 µM. 98,000 compounds, 0.9% hits. AID 739;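 also: yeast cells grown in 1536-well plates; yeast grown about 18 h at 30C before absorbance read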
* hit, by the source's call. Only some compounds are listed: those with a hit (about 32% of all), similar ones and a draw of the others. Rule as the data show it, unless noted: active = inhibition above about 30%; inactive = the rest.

For Cc1ccc2c(C)nc(Nc3nc(CSc4nc5ccccc5[nH]4)cc(=O)[nH]3)nc2c1 the results were PostGolgi ctrl 19, CYP2C9 activ 0.5, CYP2C9 inh 47, CYP2C19 act 0.6, CYP2C19 inh 45 and PostGolgi yeast 2.
`Cc1ccc(S(=O)(=O)N2CCN(C)CC2)cc1[N+](=O)[O-]` gave PostGolgi ctrl 0, CYP2C9 activ 1.3, CYP2C9 inh -34, CYP2C19 act 0.8, CYP2C19 inh 18 and PostGolgi yeast 0.
Screening CC(C)N(Cc1nc(-c2ccccc2)no1)C(=O)c1ccc(Br)o1 returned PostGolgi ctrl 19, CYP2C9 activ 0.4, CYP2C9 inh 64*, CYP2C19 act 0.3, CYP2C19 inh 73* and PostGolgi yeast 4.
For O=C(Cc1c(O)c2ccccc2[nH]c1=O)NCc1ccc(F)cc1 the results were PostGolgi ctrl 1, CYP2C9 activ 0.9, CYP2C9 inh 8, CYP2C19 act 1, CYP2C19 inh 3 and PostGolgi yeast 3.
Cc1nc(-c2ccccn2)sc1C(=O)Nc1ccc(Cl)c(Cl)c1 was read as PostGolgi ctrl 8, CYP2C9 activ 0.6, CYP2C9 inh 41, CYP2C19 act 0.9, CYP2C19 inh 10 and PostGolgi yeast 21.
CN1CCN(C(=O)c2c(O)c3cccc4c3n(c2=O)CCC4)CC1 was read as PostGolgi ctrl -1, CYP2C9 activ 1.1, CYP2C9 inh -13, CYP2C19 act 1.2, CYP2C19 inh -16 and PostGolgi yeast -5.
For CC12C(=O)N(Cc3ccccc3)C(=O)C1C1C=CC2C1 (stereo not given) the results were PostGolgi ctrl 1, CYP2C9 activ 0.8, CYP2C9 inh 20, CYP2C19 act 0.1, CYP2C19 inh 89* and PostGolgi yeast 5.
`COCCOC(=O)c1[nH]c2c(c1C)C(=O)C(C(=O)OC)C(C)C2` (stereo not given) gave PostGolgi ctrl 3, CYP2C9 activ 0.8, CYP2C9 inh 18, CYP2C19 act 0.8, CYP2C19 inh 18 and PostGolgi yeast -11.
`COC(=O)c1sc(Nc2ccccc2)nc1C` gave PostGolgi ctrl 24, CYP2C9 activ 0.7, CYP2C9 inh 29, CYP2C19 act 0.4, CYP2C19 inh 58* and PostGolgi yeast -3.
For COc1ccccc1N1C(=O)C2C3C=CC(C3)C2C1=O (stereo not given) the results were PostGolgi ctrl 0, CYP2C9 activ 0.9, CYP2C9 inh 9, CYP2C19 act 0.7, CYP2C19 inh 27 and PostGolgi yeast 1.
COC(=O)C1C2C=CC3(CN(c4cccc(C)c4)C(=O)C13)O2 (stereo not given) was read as PostGolgi ctrl 20, CYP2C9 activ 1, CYP2C9 inh -2, CYP2C19 act 1, CYP2C19 inh -1 and PostGolgi yeast -1.
COc1ccc(OC)c(C2=NOC(C(=O)Nc3cccnc3)C2)c1 (stereo not given) was read as PostGolgi ctrl 0, CYP2C9 activ 2*, CYP2C9 inh -99, CYP2C19 act 0.2, CYP2C19 inh 76* and PostGolgi yeast -7.
`Cc1ccc(Cn2ccc(NC(=O)c3cc(CC(C)C)on3)n2)cc1` gave PostGolgi ctrl 11, CYP2C9 activ 0.1, CYP2C9 inh 90*, CYP2C19 act 0.8, CYP2C19 inh 23 and PostGolgi yeast -4.
For COc1ccc(CCNCc2csc3nc4ccccc4n23)cc1OC the results were PostGolgi ctrl 9, CYP2C9 activ 0.8, CYP2C9 inh 25, CYP2C19 act 0.8, CYP2C19 inh 20 and PostGolgi yeast 1.
CCOC(=O)c1c(C)[nH]c(C(=O)CSc2nnc(-c3ccncc3)n2CC)c1C was read as PostGolgi ctrl 8, CYP2C9 activ 0.2, CYP2C9 inh 84*, CYP2C19 act 0.1, CYP2C19 inh 94* and PostGolgi yeast 4.
For CC(=O)c1c(C)nc(C)nc1NC(=O)Cc1ccccc1 the results were PostGolgi ctrl 14 and PostGolgi yeast 1.
For CC(C)CC(c1nnnn1CCc1ccccc1)N1CCN(C(=O)c2ccco2)CC1 (stereo not given) the results were PostGolgi ctrl 30*, CYP2C9 activ 0, CYP2C9 inh 98*, CYP2C19 act 0.2, CYP2C19 inh 80* and PostGolgi yeast 2.
`O=C(COC(=O)CC12CC3CC(CC(C3)C1)C2)Nc1ncc(Cl)cc1Cl` gave PostGolgi ctrl 37*, CYP2C9 activ 0.3, CYP2C9 inh 66*, CYP2C19 act 0.1, CYP2C19 inh 89* and PostGolgi yeast -3.
Screening Cc1cccc(C(=O)N2CCN(Cc3ccc4c(c3)OCO4)CC2)c1 returned PostGolgi ctrl 4, CYP2C9 activ 0.6, CYP2C9 inh 38, CYP2C19 act 0.1, CYP2C19 inh 92* and PostGolgi yeast 9.
For CN(C1CCCCC1)S(=O)(=O)c1ccc(NC(=S)NC(=O)c2cccs2)cc1 the results were PostGolgi ctrl 14, CYP2C9 activ 0.6, CYP2C9 inh 36, CYP2C19 act 0.6, CYP2C19 inh 44 and PostGolgi yeast -4.
Screening CCSc1nnc(-c2cccc(S(=O)(=O)N(C)C)c2)n1-c1cc(OC)ccc1OC returned PostGolgi ctrl 5, CYP2C9 activ 0.2, CYP2C9 inh 84*, CYP2C19 act 0.3, CYP2C19 inh 70* and PostGolgi yeast -7.
For COc1cc2cc(C)c(SCC(=O)N3CCOCC3)nc2cc1OC the results were PostGolgi ctrl 1, CYP2C9 activ 0.6, CYP2C9 inh 37, CYP2C19 act 0.8, CYP2C19 inh 16 and PostGolgi yeast 8.
`Cc1cccc(N2CCN(C(=O)c3ccc(CS(=O)(=O)c4ccccc4C)o3)CC2C)c1` (stereo not given) gave PostGolgi ctrl 14, CYP2C9 activ 0.2, CYP2C9 inh 84*, CYP2C19 act 0.4, CYP2C19 inh 58* and PostGolgi yeast -2.
COc1ccc(CC(=O)n2nc(-c3ccccc3)nc2NCc2ccco2)cc1 was read as PostGolgi ctrl -8, CYP2C9 activ 0.4, CYP2C9 inh 56*, CYP2C19 act 0.8, CYP2C19 inh 24 and PostGolgi yeast -7.
`COC(=O)c1ccc(NC(=O)CSc2n[nH]c(-c3ccncc3)n2)cc1` gave PostGolgi ctrl 7, CYP2C9 activ 0.1, CYP2C9 inh 95*, CYP2C19 act 0.6, CYP2C19 inh 40 and PostGolgi yeast -2.
Screening O=C(c1cccc(S(=O)(=O)N2CCOCC2)c1)N1CCN(c2ccc(F)cc2)CC1 returned PostGolgi ctrl 5, CYP2C9 activ 0.9, CYP2C9 inh 10, CYP2C19 act 0.9, CYP2C19 inh 14 and PostGolgi yeast 9.
Screening CCCCNc1cc(=O)n(C)c(=O)[nH]1 returned PostGolgi ctrl 3, CYP2C9 activ 0.9, CYP2C9 inh 6, CYP2C19 act 0.9, CYP2C19 inh 5 and PostGolgi yeast -7.
For Cc1cc(C(=O)COC(=O)c2n[nH]c3ccccc23)c(C)n1CC1CCCO1 (stereo not given) the results were PostGolgi ctrl 8, CYP2C9 activ 1, CYP2C9 inh -3, CYP2C19 act 0.7, CYP2C19 inh 33 and PostGolgi yeast -2.
For COc1cc(Br)c(C(C)NC(=O)c2ccc(C)cc2)cc1OC (stereo not given) the results were PostGolgi ctrl -3, CYP2C9 activ 0.8, CYP2C9 inh 25, CYP2C19 act 0.7, CYP2C19 inh 35 and PostGolgi yeast 2.

Screens from PubChem BioAssay.
